Our source for the Potency values is PubChem BioAssay (Tox21).

Values joined by “and” are separate entries in the source; they are usually repeats but may differ in a detail not shown here. Equal entries are not always repeated. Records with an inconclusive call do not appear. Entries that show only a call come without a potency. Active and inactive are the calls of the source. Calls come from the whole dose curve; as a rule, active = well fitted activation curve with a large enough effect in the repeat runs; inconclusive = weak or mixed curves; inactive = flat fitted curve, though single readings scatter.
Potency is the fitted concentration of half-maximal effect.

This experiment can be described thus: A CellTox Green Cytotoxicity Assay to monitor cytotoxicity in HepG2 cells - 24 hour (AID 1224878). Note: nearly all actives have a fitted effect of over 45% in size. Particulars: CellTox Green fluorescence; series mostly up to 76.8 µM. From the text: National Center for Advancing Translational Sciences [NCATS]
NIH Chemical Genomics Center [NCGC]
U.S. Environmental Protection Agency [EPA]
National Institutes of Environmental Health Sciences [NIEHS]
National Toxicology Program [NTP]
Cell-based models are critical for drug discovery. Determining the natural cytotoxic effects resulting from test compounds is an essential research activity. A CellTox Green Cytotoxicity Assay to monitor cytotoxicity in real time of continues cell culture during 40 hours of the compound treatment was used to screen Tox21 10K library compounds in HepG2 cells. CellTox Green Cytotoxicity Assay is a nonlytic, homogeneous, biofluorescent method to measure cytotoxicity in cell culture after experimental manipulation. The assay system uses a proprietary asymmetric cyanine dye that is excluded from viable cells but preferentially stains the dead cell's DNA. […] Viable cells produce no appreciable increases in fluorescence. Therefore, the fluorescence signal produced by the binding interaction with dead cell DNA is proportional to cytotoxicity.
The mixture of HepG2 cell suspension and reagents were dispensed at 600cells/6 ul/well in 1536-well tissue culture treated black solid bottom plates using a Multidrop dispenser. After the assay plates were incubated at a 37 C/5% CO2 incubator for 5 hours, 23 nL of compounds dissolved in DMSO, positive and negative controls was transferred to the assay plate by a pintool work station. The plates were incubated at 37 C for 40 hours. The fluorescence intensity were measured at 0h, 8h, 16h, 24h, 32h and 40h time points using ViewLux plate reader during compound treatment.
For the compound `N#Cc1c2ccccc2cc2ccccc12`, the Potency result is “inactive”.

In the case of `Brc1cccc(-c2ccccc2)c1`, the Potency result is “inactive”.

`CCCCC(CC)COC(=O)c1ccccc1C(=O)OCC(CC)CCCC` (stereo not given): the Potency result was “inactive”.

For the compound `CNC(=O)Oc1cc(C)cc(C(C)C)c1`, the Potency entry was “inactive”.

On to `O=S1OCC2C(CO1)C1(Cl)C(Cl)=C(Cl)C2(Cl)C1(Cl)Cl` (stereo not given), for which the Potency is 48.9 µM (active).

In the case of `CC[C@H](C)[C@H]1O[C@]2(C=C[C@@H]1C)C[C@@H]1C[C@@H](C/C=C(\C)[C@@H](O[C@H]3C[C@H](OC)[C@@H](O[C@H]4C[C@H](OC)[C@@H](NC)[C@H](C)O4)[C@H](C)O3)[C@@H](C)/C=C/C=C3\CO[C@@H]4[C@H](O)C(C)=C[C@@H](C(=O)O1)[C@]34O)O2`, the Potency is 11 µM (active).

For `O=NN(CCO)CCO`, the Potency result is “inactive”.

Regarding `CC(=O)[O-].CC(=O)[O-].[Co+2]`, the Potency entry was “inactive”.

With `CCCCCCC[CH2][Sn]([Cl])([Cl])[CH2]CCCCCCC`, the Potency entry is “inactive”.

Regarding `CCN(CC)Cc1nccn1-c1ccc([N+](=O)[O-])cc1C(=O)c1ccccc1Cl`, the Potency entry is “inactive”.

`CSC(=O)c1c(C(F)F)nc(C(F)(F)F)c(C(=O)SC)c1CC(C)C`: the Potency entry is “inactive”.

Regarding `C=CC(=O)[O][Sn]([CH2]CCC)([CH2]CCC)[CH2]CCC`, the Potency is 0.692 µM (active).

`N#Cc1sc2c(=O)c3ccccc3c(=O)c=2sc1C#N`: the Potency was 12.3 µM (active).

Take `C[C@H]1[C@H](c2ccc(Cl)cc2)SC(=O)N1C(=O)NC1CCCCC1`: the Potency entry was “inactive”.

Consider `CC[C@]1(O)CC[C@H]2[C@@H]3CCC4=CCCC[C@@H]4[C@H]3CC[C@@]21C`, for which the Potency entry is “inactive”.

Take `C=CCBr`: the Potency entry was “inactive”.

For `c1cc[n+]2c(c1)-c1cccc[n+]1CC2`, the Potency entry is “inactive”.

Consider `Nc1cc(Cl)ccc1Cl`, for which the Potency result was “inactive”.

Turning to `CN1CCc2cc(Cl)c(O)cc2[C@H]2c3ccccc3CC[C@@H]21`, the Potency result is “inactive”.

On to `[O]=[Cr](=[O])([OH])[O][Cr](=[O])(=[O])[OH]`, for which the Potency entry was “inactive”.

With `O.O.O.O.O.O.O.O=S(=O)([O-])[O-].[Co+2]`, the Potency result was “inactive”.

For the compound `CN(C)C(=S)SSC(=S)N(C)C`, the Potency was 436 nM (active) and 21.3 µM (active).

In the case of `Cc1cnc2c(C(=O)O)c(Cl)ccc2c1`, the Potency entry was “inactive”.

On to `CCC(C)Nc1c([N+](=O)[O-])cc(C(C)(C)C)cc1[N+](=O)[O-]` (stereo not given), for which the Potency entry is “inactive”.

For the compound `CC(C)=CC1C(C(=O)OC(C#N)c2cccc(Oc3ccccc3)c2)C1(C)C` (stereo not given), the Potency result was “inactive”.

`Fc1ccc(C(OCCN2CCN(CCCc3ccccc3)CC2)c2ccc(F)cc2)cc1`: the Potency is 23.9 µM (active).

With `NC(=O)C(Cl)Cl`, the Potency result is “inactive”.

As for `N#Cc1c[nH]cc1-c1cccc2c1OC(F)(F)O2`, the Potency entry is “inactive”.

With `O=[N+]([O-])c1ccc(CCl)cc1`, the Potency entry is “inactive”.

On to `CC(Cl)CCl` (stereo not given), for which the Potency entry was “inactive”.

For `Brc1ccc(Oc2ccc(Br)cc2Br)c(Br)c1`, the Potency result was “inactive”.

On to `CC(=O)[O-].CC(=O)[O-].CC(=O)[O-].[Cr+3]`, for which the Potency entry is “inactive”.

For `CC(C)(C)c1ccc(OP(=O)(Oc2ccccc2)Oc2ccccc2)cc1`, the Potency result is “inactive”.

Take `CCC(C)c1cccc(C(C)CC)c1O` (stereo not given): the Potency is 19.5 µM (active).

For `OCC(Br)CBr` (stereo not given), the Potency entry is “inactive”.

`CCCCON=O`: the Potency entry is “inactive”.

As for `C[C@]12CC[C@H]3[C@@H](CCC4=CC(=O)CC[C@@H]43)[C@@H]1CC[C@@H]2OC(=O)CCc1ccco1`, the Potency entry was “inactive”.

Consider `CCN(CC)C(=O)N[C@@H]1C=C2c3cccc4[nH]cc(c34)C[C@@H]2N(C)C1`, for which the Potency entry is “inactive”.

For `Cc1nn(-c2cc(NS(C)(=O)=O)c(Cl)cc2Cl)c(=O)n1C(F)F`, the Potency result is “inactive”.

As for `CCN(CC)CCN1C(=O)CN=C(c2ccccc2F)c2cc(Cl)ccc21`, the Potency entry was “inactive”.
